# Most compounds without a hit are left out; they make up all but 2.2% or so of the library.
# TLR9-MyD88 inh: inhibitors of TLR9-MyD88 association in cells, primary screen, cell-based, CHO, BLA complementation, fluorescence; CCF4 FRET ratio; inhibition, % at 4.98 µM; 340,000 compounds, 0.21% hits;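 active = inhibition above the mean over all tested compounds plus 3 SD, cut at about 21% in these data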;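 note: 0% = DMSO only wells and 100% = clavulanate BLA inhibitor control wells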
# Target sequence (Q99836 whole entry, looked up): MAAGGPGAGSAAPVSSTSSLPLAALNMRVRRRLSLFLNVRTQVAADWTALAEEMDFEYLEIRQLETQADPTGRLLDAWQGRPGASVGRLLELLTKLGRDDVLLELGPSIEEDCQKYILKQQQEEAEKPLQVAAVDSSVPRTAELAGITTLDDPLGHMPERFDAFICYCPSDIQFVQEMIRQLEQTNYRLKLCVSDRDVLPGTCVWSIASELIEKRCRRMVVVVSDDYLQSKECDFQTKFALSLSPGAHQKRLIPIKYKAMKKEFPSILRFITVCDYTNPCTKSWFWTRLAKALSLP
# Target sequence (Q9NR96 whole entry, looked up): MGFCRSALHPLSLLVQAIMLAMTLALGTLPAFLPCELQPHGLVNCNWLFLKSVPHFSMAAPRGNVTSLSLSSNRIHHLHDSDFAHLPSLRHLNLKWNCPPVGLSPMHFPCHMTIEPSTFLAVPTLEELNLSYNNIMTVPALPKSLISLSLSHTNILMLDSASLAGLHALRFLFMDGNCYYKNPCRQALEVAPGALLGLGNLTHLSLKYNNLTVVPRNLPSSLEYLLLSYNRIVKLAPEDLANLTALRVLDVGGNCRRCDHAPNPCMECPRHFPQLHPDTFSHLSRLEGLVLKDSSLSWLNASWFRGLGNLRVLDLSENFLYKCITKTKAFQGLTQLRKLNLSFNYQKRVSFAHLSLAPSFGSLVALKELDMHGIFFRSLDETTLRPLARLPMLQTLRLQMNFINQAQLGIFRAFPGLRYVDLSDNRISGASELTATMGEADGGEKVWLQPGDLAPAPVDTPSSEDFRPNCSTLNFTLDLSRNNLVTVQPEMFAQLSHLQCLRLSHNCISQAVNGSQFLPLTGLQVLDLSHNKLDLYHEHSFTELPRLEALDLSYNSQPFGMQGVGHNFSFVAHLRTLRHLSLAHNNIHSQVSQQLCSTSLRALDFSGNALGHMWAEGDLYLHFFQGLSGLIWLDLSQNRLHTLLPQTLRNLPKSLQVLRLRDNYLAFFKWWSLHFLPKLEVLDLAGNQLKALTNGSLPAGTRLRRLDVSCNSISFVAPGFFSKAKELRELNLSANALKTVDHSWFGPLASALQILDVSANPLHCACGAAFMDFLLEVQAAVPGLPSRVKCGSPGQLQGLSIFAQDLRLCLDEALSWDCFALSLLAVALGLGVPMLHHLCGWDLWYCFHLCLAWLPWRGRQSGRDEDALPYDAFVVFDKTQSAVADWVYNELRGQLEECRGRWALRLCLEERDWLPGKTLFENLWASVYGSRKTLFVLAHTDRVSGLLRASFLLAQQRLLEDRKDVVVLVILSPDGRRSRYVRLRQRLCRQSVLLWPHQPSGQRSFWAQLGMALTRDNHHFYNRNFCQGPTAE
# NOD2 RIPK2 PPI: NOD2-RIPK2 binding disruptors in cells, primary screen, fluorescence, CHO cells, BLA complementation. Receptor-interacting serine/threonine-protein kinase 2 (Homo sapiens), O43353. CCF4 ratio. inhibition, % at 4.98 µM. 360,000 compounds, 0.38% hits; in the data active = inhibition above about 21%;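 note: 0% = vehicle only and 100% = reference blocker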
# GRK2 aptamer HTS: compounds blocking aptamer binding on GRK2 – biochemical, human GRK2, bead flow cytometry, HTS, primary screen; Beta-adrenergic receptor kinase 1 (Homo sapiens), P25098; FAM-aptamer displacement from GRK2; inhibition of aptamer binding, % at 10 µM; 330,000 compounds, 0.59% hits; AID 488847, 2010;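 active = inhibition of aptamer binding above 40%, roughly 3 SD of noise, on plates passing a quality check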;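 note: median bead fluorescence of bound FAM aptamer so fluorescent compounds give negative values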
# ANO1 block: TMEM16A chloride channel inhibitors, primary screen, cell-based, HTS; Anoctamin-1 (Mus musculus), Q8BHY3; HEK293 TMEM16A/YFP iodide influx fluorescence, ionomycin; normalized B-score (activity score, 25-100; higher = stronger inhibition) at 10 µM; 310,000 compounds, 1.2% hits;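 active = ratio plate-corrected score three or more library SD toward inhibition, starting fluorescence score within five deviations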;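 note: score derived from kinetic fluorescence span divided by baseline fluorescence per well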
# TLR4-MyD88 BLA: inhibitors of TLR4-MyD88 association in cells, primary screen, cell-based, HeLa CL3-4, BLA complementation, FRET ratio; AID 861, 2007; inhibition, % at 8.4 µM; Toll-like receptor 4 (Homo sapiens) + Myeloid differentiation primary response protein …; HeLa CL3-4 TLR4/MyD88 BLA complementation; 200,000 compounds, 0.18% hits; in the data active = inhibition above about 25%;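 note: 0% = vehicle and 100% = reference inhibitor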
# TMEM16A act: TMEM16A chloride channel activators or potentiators, primary screen, cell-based, HTS; HEK293 TMEM16A/YFP-H148Q/I152L, iodide quench fluorescence; hits give low values; B-score at 10 µM; 340,000 compounds, 0.3% hits; AID 623877, 2012;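 active = fluorescence-ratio B-score plate-corrected deviation score at least 3 library SD below zero, with starting fluorescence score within 5 deviations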;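 note: channel opened by trigger with iodide after compound preincubation; score built on the fluorescence ratio of max minus min over baseline; more negative score means more quench and so TMEM16A activation or potentiation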
# TMEM16A reconf: TMEM16A chloride channel inhibitors, confirmation, cell-based, re-confirmation; 2,300 compounds, 39% hits; AID 652189, 2013; shares compounds with ANO1 block; HEK293 TMEM16A/YFP-H148Q, iodide quench fluorescence; ionomycin added to raise cell calcium; inhibition, % at 10 µM;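 active = mean duplicate percent inhibition, scaled so buffer wells are 0 and the reference blocker 100, over three buffer SD above buffer mean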
# TMEM16A Ca cntr: calcium mobilization in TMEM16A/YFP HEK293 cells, confirmation, counter-screen for TMEM16A inhibitor project. 2,300 compounds, 2% hits. Fluo4 calcium mobilization. shares compounds with ANO1 block. AID 652231, 2013. calcium response (% of ionomycin), % at 10 µM;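 active = duplicate-averaged calcium signal over 20% of the ionomycin maximum, relative to buffer baseline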;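 note: each well's signal is peak minus trough fluorescence divided by its pre-addition baseline; 0% = buffer wells and 100% = ionomycin wells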
# YFP-HEK293 quench: iodide YFP quench changes in parental YFP-HEK293, counter-screen for TMEM16A inhibitor project, cell-based; shares compounds with ANO1 block; ionomycin; YFP ratio F(max-min)/F0 at 10 µM; 2,300 tested, under 10 active; AID 652233, 2013;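 active = yellow fluorescent protein signal ratio exceeding the buffer control mean by over 5 SD of those controls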;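 note: ratio is mean of duplicate wells from kinetic YFP trace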
# ClC-1 rat inh: ClC-1 chloride channel inhibition, selectivity assay for TMEM16A inhibitor project, cell-based, voltage-dependent ClC-1; shares compounds with ANO1 block; CHO ClC-1-YFP, iodide influx fluorescence quench; iodide control reads 0, buffer control 100; ratio percent, % at 10 µM; 2,300 tested, under 10 active;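 active = duplicate-mean ratio percent above the mean of iodide-only control wells, which defines zero, plus 5 of their SD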;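 note: higher percent means stronger block of ClC-1 iodide influx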
# * marks the source's active call; other numbers are inactive results; i = inactive; / = not tested or not shown.
SMILES,TLR9-MyD88 inh,NOD2 RIPK2 PPI,GRK2 aptamer HTS,ANO1 block,TLR4-MyD88 BLA,TMEM16A act,TMEM16A reconf,TMEM16A Ca cntr,YFP-HEK293 quench,ClC-1 rat inh
O=C(NC(C(=O)N/N=C/c1ccncc1)c1n[nH]c(=O)c2ccccc12)c1ccccc1 (centres undefined),-0.1,-3.4,1.0,i,/,i,/,/,/,/
CCOC(=O)c1c(NC(=O)COC(=O)C2CC2C)sc(C)c1C (centres undefined),6.4,-2.3,4.0,25*,4.0,i,i,i,-1.08,-5.0
Nc1cc(S(=O)(=O)N2CCCCC2)ccc1Oc1ccc(Cl)cc1,-6.2,-9.3,0.0,100*,4.7,i,i,i,-1.1,-13.5
CN(C)CCCN(C(=O)c1ccc(S(=O)(=O)N2CCc3ccccc3C2)cc1)c1nc2ccc(F)cc2s1,-1.0,9.1,0.0,i,/,i,/,/,/,/
CC(C)(C)n1cnc2cc(NS(=O)(=O)c3ccc(Br)cc3)ccc21,-1.8,-12.3,4.0,25*,-1.0,i,i,i,-0.91,-10.5
COc1ccc(Cc2nc3ccc(C(=O)NCCCSC)cc3o2)cc1OC,2.7,8.3,0.0,i,/,i,/,/,/,/
COc1ccc(-c2[nH]ncc2CN(CCO)Cc2cccs2)c(F)c1,2.1,-1.9,1.0,i,12.8,i,/,/,/,/
O=C(Cc1ccc(Br)cc1)Nc1ncc([N+](=O)[O-])s1,0.5,5.1,2.0,i,/,i,/,/,/,/
O=C(NCc1ccc2c(c1)OCO2)c1ccc(COc2cc(Cl)ccc2Cl)o1,4.7,2.1,0.0,i,-6.9,i,/,/,/,/
Cc1ccccc1NC(=O)Nc1nc(C(N)C2CCCCC2)cs1 (centres undefined),/,-6.9,/,/,/,/,/,/,/,/
COc1ccc2c(c1)CC/C(=C\Nc1ccc3c(c1)OCO3)C2=O,4.2,0.6,3.0,25*,-2.3,i,i,i,-0.838,4.5
COc1cccc2[nH]c3c(N4CCc5ccccc5C4)ncnc3c12,/,/,2.0,i,/,/,/,/,/,/
CCC1CCCCN1CCCNC(=O)CNC(=O)c1nn(-c2ccc(OC)c(Cl)c2)c(=O)c2ccccc12 (centres undefined),-9.3,-0.5,0.0,i,/,i,/,/,/,/
O=C(c1cccs1)N1CCN(C(=O)C2CCCO2)CC1 (centres undefined),0.8,1.9,3.0,100*,-6.7,i,i,i,-1.02,3.0
Cc1cccc(OCCCCc2c(C)n[nH]c2C)c1C,-1.5,-3.6,2.0,100*,6.6,i,i,i,-1.06,-16.0
Cc1ccc(C)c(NC(=O)CSc2sc3c(O)cc(=O)[nH]c3c2C#N)c1,1.8,-0.8,4.0,i,/,i,i,i,-1.03,-15.5
CC(=O)NC(c1ccccc1)c1cccnc1 (centres undefined),-2.9,4.9,0.0,25*,-10.7,i,i,i,-1.14,-7.5
O=C(CNc1cccc(S(=O)(=O)N2CCCC2)c1)Nc1cccc(Br)c1,-4.1,-11.0,0.0,25*,/,i,16.5%*,i,-0.971,-18.0
CCc1sc(C(=O)Nc2ccc3c(c2)OCCO3)cc1Br,9.8,-15.0,2.0,i,/,i,/,/,/,/
CN(Cc1cccs1)c1ncnc2sccc12,-0.5,-7.5,2.0,25*,0.0,i,i,i,-1.14,-18.0
Cc1ccc(C(=O)Nc2nnc(C)s2)cc1,/,2.1,0.0,i,-0.2,i,/,/,/,/
Cc1c(N=C/C=C/c2ccccc2)c(=O)n(-c2ccccc2)n1C,-11.6,-12.8,2.0,25*,-9.8,i,i,i,-0.968,-8.0
CC(=O)Oc1ccc(C(=O)Nc2nnc(C)s2)cc1,-1.1,1.2,2.0,i,-4.8,i,i,i,-0.975,-13.0
CCOC(=O)c1ccc(Oc2cn[nH]c2-c2ccc(O)cc2O)cc1,-4.5,-1.3,1.0,25*,/,i,43.0%*,i,-1.02,-15.0
Cn1nc(C(F)(F)F)c(/C=N/OC(=O)c2ccccc2)c1Sc1ccc(Cl)cc1,-1.2,-6.6,/,25*,2.4,i,i,i,-1.08,-8.5
SMILES,TLR9-MyD88 inh,NOD2 RIPK2 PPI,GRK2 aptamer HTS,ANO1 block,TLR4-MyD88 BLA,TMEM16A act,TMEM16A reconf,TMEM16A Ca cntr,YFP-HEK293 quench,ClC-1 rat inh
Fc1ccccc1OCCSc1nnnn1-c1ccccc1,-2.7,-5.1,0.0,i,14.1,i,22.0%*,i,-0.868,2.0
COc1ccccc1-c1cc(C(F)(F)F)nc(S(=O)(=O)CCCC(=O)NC(C)C)n1,-4.9,-3.8,0.0,i,-2.3,i,/,/,/,/
Cc1nnc(SCC(=O)NC2CCCC(C)C2C)n1N (centres undefined),0.5,-1.2,0.0,/,/,i,/,/,/,/
Cc1c(C(=O)N(C)Cc2ccc(F)cc2)sc(=O)n1Cc1ccc(Cl)c(Cl)c1,/,4.2,/,/,/,/,/,/,/,/
CCCCOCCCNC(=O)c1c(-c2ccccc2)noc1C,0.2,-0.3,0.0,25*,-12.2,i,i,i,-1.17,-15.0
O=C(NC1CCCCC1)c1nc(-c2c(F)cccc2F)oc1-c1ccccc1,/,-8.3,/,/,/,/,/,/,/,/
CCCn1c(=O)c(C(=O)NNC(=O)c2ccccc2Cl)c(O)c2ccccc21,-5.4,-6.2,2.0,100*,/,-4.62*,i,i,-0.954,-14.0
Cc1ccc(NC(=O)/C(C#N)=C/c2ccc(C)s2)c(C)c1,-11.9,-9.9,1.0,i,15.4,i,i,i,-1.08,9.5
Cc1oc2cc([N+](=O)[O-])c(O)c([N+](=O)[O-])c2c1C(=O)c1ccc(Cl)cc1,-5.7,-0.2,4.0,25*,/,i,32.5%*,i,-0.878,-15.5
